The text below walks through data of PubChem BioAssay (Tox21).

Results filed as inconclusive are left out. Entries that show only a call come without a potency. Calls of active or inactive are those of the source. Calls come from the whole dose curve.
Potency is the fitted concentration of half-maximal effect.

Acetylcholinesterase (Homo sapiens), sequence (P22303 whole entry, looked up): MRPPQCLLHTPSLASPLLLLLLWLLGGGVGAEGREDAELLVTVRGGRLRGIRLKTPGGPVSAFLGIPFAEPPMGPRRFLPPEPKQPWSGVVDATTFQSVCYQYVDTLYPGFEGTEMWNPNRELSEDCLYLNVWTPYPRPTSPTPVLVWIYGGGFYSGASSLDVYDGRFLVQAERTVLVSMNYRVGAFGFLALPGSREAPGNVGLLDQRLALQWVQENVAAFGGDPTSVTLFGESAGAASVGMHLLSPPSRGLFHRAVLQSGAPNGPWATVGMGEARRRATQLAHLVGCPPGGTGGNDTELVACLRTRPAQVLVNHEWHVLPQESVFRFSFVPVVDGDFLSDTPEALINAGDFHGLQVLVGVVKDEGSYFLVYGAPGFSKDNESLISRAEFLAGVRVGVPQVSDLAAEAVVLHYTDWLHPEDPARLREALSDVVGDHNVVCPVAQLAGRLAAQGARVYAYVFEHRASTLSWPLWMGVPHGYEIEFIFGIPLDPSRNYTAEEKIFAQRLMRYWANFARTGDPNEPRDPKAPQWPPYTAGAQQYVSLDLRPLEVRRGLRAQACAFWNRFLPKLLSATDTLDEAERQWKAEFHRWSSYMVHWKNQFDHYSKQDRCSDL

This test has as its target Acetylcholinesterase (Homo sapiens) (UniProt P22303). The experiment in a line: Acetylcholinesterase (AChE) small molecule antagonists: colormetric cell-based qHTS assay (AID 1347395). Note: nearly all actives have a fitted effect of over 30% in size. Conditions: SH-SY5Y cells AChE activity, colorimetric (Ellman); series mostly up to 115 µM. In short, it runs like this: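 Homogeneous whole-cell format. SH-SY5Y cells seeded overnight, dosed with compound (30 min, 37 C, 5% CO2), then given DTNB/acetylthiocholine cocktail for 90 min at 37 C; colorimetric signal.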
In general terms: Quantitative high-throughput screening tests each substance at several concentrations.
As for `CC(=O)O[C@@H]1C[C@@H]2CC[C@@]1(C)C2(C)C`, the Potency result was “inactive”.

For `C1CCC2(CCCCO2)OC1`, the Potency result was “inactive”.

For the compound `CC(C(=O)O)c1ccc2c(c1)Cc1cccnc1O2` (centres undefined), the Potency result was “inactive”.

Turning to `CCCCCO`, the Potency result was “inactive”.

With `Cc1c(C(=O)NN2CCCCC2)nn(-c2ccc(Cl)cc2Cl)c1-c1ccc(Cl)cc1`, the Potency entry is “inactive”.

As for `CC1CC(=O)CC(C)(C)C1` (centres undefined), the Potency result is “inactive”.

On to `CC(C)=CCC/C(C)=C/CC/C(C)=C/CCC(=O)OC/C=C(\C)CCC=C(C)C`, for which the Potency result is “inactive”.

Turning to `NC[C@H]1O[C@H](O[C@H]2[C@H](O)[C@@H](O[C@H]3O[C@H](CO)[C@@H](O)[C@H](N)[C@H]3O)[C@H](N)C[C@@H]2N)[C@H](O)[C@@H](O)[C@@H]1O`, the activity, negative = inhibition was -1.99% [at 10.5 µM] (inactive).

As to `CCCCCCC(O)CO` (centres undefined), the Potency result is “inactive”.

As for `CCCCCCCCCCCCCCCS(=O)(=O)Oc1ccccc1`, the Potency result was “inactive”.

Consider `Cc1ccc(C2OC[C@@H]3OC(c4ccc(C)cc4)O[C@H]([C@H](O)CO)[C@@H]3O2)cc1` (some centres undefined), for which the Potency entry was “inactive”.

Regarding `COc1cc(-c2nc(NC(=O)c3cc4cc(C)cc(C)c4n3CC(=O)O)sc2CCC2CCCCC2)c(OC)cc1Cl`, the Potency result was “inactive”.

As for `CC[C@@]1(O)C(=O)OCc2c1cc1n(c2=O)Cc2c-1nc1ccccc1c2/C=N/OC(C)(C)C`, the Potency entry was “inactive”.

With `C[Si](Cl)(c1ccccc1)c1ccccc1`, the Potency result is “inactive”.

With `O=C(O)CCCc1ccccc1`, the Potency result is “inactive”.

`CCCCCCCCOCCCN`: the Potency result was “inactive”.

Turning to `CCCCOCCOC(=O)COc1nc(Cl)c(Cl)cc1Cl`, the Potency entry was “inactive”.

`C=C1CC[C@H]2C[C@@H]1C2(C)C`: the Potency result was “inactive”.

`O=CC=C(c1ccccc1)c1ccccc1`: the Potency result is “inactive”.

As for `CN1CCCC(n2nc(Cc3ccc(Cl)cc3)c3ccccc3c2=O)CC1` (centres undefined), the Potency is 17.4 µM (active).

As to `NS(=O)(=O)Cc1noc2ccccc12`, the Potency entry was “inactive”.

In the case of `CCOC(=O)C(C)Oc1ccc(Oc2nc3ccc(Cl)cc3o2)cc1` (centres undefined), the Potency result is “inactive”.

Take `OCCC(O)CO` (centres undefined): the Potency entry was “inactive”.

In the case of `CC1c2ccccc2CN1NC(=O)c1ccc(Cl)c(S(N)(=O)=O)c1` (centres undefined), the Potency result is “inactive”.

As for `C=C(C)CCCC(C)CCO` (centres undefined), the Potency result is “inactive”.

Turning to `ON(Cc1ccccc1)Cc1ccccc1`, the Potency result was “inactive”.

As for `CCOC(=O)CC(C)C`, the Potency result was “inactive”.

As to `N=C(N)S(=O)O`, the Potency entry is “inactive”.

Regarding `NC(=O)c1ccccc1[N+](=O)[O-]`, the Potency entry was “inactive”.

As for `CC(C)CC(O)Cc1ccccc1` (centres undefined), the Potency result was “inactive”.

For the compound `CCCC(=O)C(CC)Sc1ccoc1C` (centres undefined), the Potency result was “inactive”.

As for `C=CC(C)(CCC=C(C)C)OC(=O)CC(C)C` (centres undefined), the Potency entry is “inactive”.

For `COC(=O)CC(C)=O`, the Potency entry is “inactive”.

Take `O=C1C(O)=C(O)C(=O)C(O)=C1O`: the Potency entry is “inactive”.

Turning to `CCC(OCCCOC)OC(C)=O` (centres undefined), the Potency entry is “inactive”.

With `CCN(CC)CCOc1ccc(Cc2ccccc2)cc1`, the Potency entry is “inactive”.

Take `CCOC(=O)c1ccccc1OC`: the Potency entry is “inactive”.

Consider `CCCCCCCC/C=C/CCCOC(C)=O`, for which the Potency entry is “inactive”.

As to `CC(S)C(C)S` (centres undefined), the Potency entry is “inactive”.
